KDM5B inh: Primary screen for KDM5B Histone Demethylases FDH-coupled qHTS; KDM5B demethylase, FDH-coupled NADH fluorescence (FDH is formaldehyde dehydrogenase); Potency, µM (titrated, usually from 57.7 µM), most hits filed as inhibitors; actives 2.6% (n = 220,000); Lysine-specific demethylase 5B (Homo sapiens), Q9UGL1; further: potency means the concentration at half of the fitted maximal effect; 0% is about no effect; nearly all actives have a fitted effect of over 70% in size
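Compound dilutions met 200 nM (final) KDM5BΔAP for 10 min at room temperature before substrate addition. The substrate mix held 12.5 µM H3K4me3 with cofactors 25 µM α-ketoglutarate and 50 µM Fe²⁺. NADH signal gain over 30 min defined activity.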
SNCA expr inh: Primary qHTS assay for inhibitors of alpha-synuclein gene (SNCA) expression; HEK-293 SNCA-luciferase knock-in, luminescence, 24 h; Potency, µM (titrated, usually from 57.2 µM), without a hit: at the highest dose activity change, negative = inhibition, actives largely listed as inhibitors; actives 0.17% (n = 140,000);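 further: potency means the concentration at half of the fitted maximal effect; plate controls were DMSO cells for no effect and cell-free wells for full effect; nearly all actives have a fitted effect of over 45% in size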
SNCA viab count: GF-AFC viability counterscreen for inhibitors of alpha-synuclein gene (SNCA) expression; HEK-293-SNCA-luc viability, GF-AFC fluorescence, 24 h; Potency, µM (doses to about 57.1 µM), without a hit: top-dose activity change, negative = cytotoxicity, actives largely listed as cytotoxic; actives 0.12% (n = 150,000); AID 1671193, 2021;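 further: potency means the concentration at half of the fitted maximal effect; 0% = DMSO-treated cells and -100% = medium-only wells without cells; nearly all actives have a fitted effect of over 30% in size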
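HEK-293-SNCA-luc cells (1500/well) plated 24 h, then exposed 24 h to a dilution series; GF-AFC added 30 min at 37C, fluorescence 405/540 nm; normalised to medium-only and DMSO wells, Hill fit.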
IP6K1 inhibitor: Primary qHTS assay for small molecule inhibitors of Inositol hexaphosphate kinase 1 (IP6K1) | Inositol hexakisphosphate kinase 1 (Homo sapiens), Q92551 | IP6K1 kinase, ADP-Glo luminescence, 2 h; stronger effect = lower value | activity change, % (series mostly up to about 58 µM) | actives 0.81% (n = 140,000) | AID 1645851, 2021; in the data active means activity change below about -25%; further: on the % scale 0 is the no-effect control and ±100 the full control effect
Target sequence (Q92551 whole entry, looked up): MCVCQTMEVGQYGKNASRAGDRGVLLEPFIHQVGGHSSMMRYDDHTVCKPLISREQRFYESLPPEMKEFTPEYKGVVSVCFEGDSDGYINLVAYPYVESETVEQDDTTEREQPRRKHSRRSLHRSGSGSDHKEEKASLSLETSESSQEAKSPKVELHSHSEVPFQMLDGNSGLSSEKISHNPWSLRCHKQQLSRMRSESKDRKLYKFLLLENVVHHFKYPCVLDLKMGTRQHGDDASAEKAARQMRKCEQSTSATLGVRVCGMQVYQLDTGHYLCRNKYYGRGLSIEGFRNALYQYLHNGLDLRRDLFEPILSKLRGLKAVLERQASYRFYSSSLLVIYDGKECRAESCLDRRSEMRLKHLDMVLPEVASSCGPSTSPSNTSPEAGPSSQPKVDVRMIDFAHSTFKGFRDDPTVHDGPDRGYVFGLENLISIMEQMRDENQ
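ADP-Glo luminescence measures ADP made by human IP6K1 during a 2 h RT reaction with ATP/IP6 (mix at 1.3 mM/130 uM); top library doses 57.5 and 19.1 uM final.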
IP6K1 inh cnf: Confirmatory qHTS assay for small molecule inhibitors of Inositol hexaphosphate kinase 1 (IP6K1) | actives 13% (n = 1,200) | recombinant IP6K1 kinase, ADP-Glo luminescence, 2 h | Potency, µM (highest dose often 49 µM), for inactives: at the top dose activity change, negative = inhibition, usual class: inhibitors | shares compounds with IP6K1 inhibitor; further: potency means the concentration at half of the fitted maximal effect; on the % scale 0 is the no-effect control and ±100 the full control effect; nearly all actives have a fitted effect of over 65% in size
An asterisk follows results filed as active; i = inactive; ? = inconclusive; · = no result given; [ ] = dose if it differs, or a comment. Compounds with a hit are over-represented: about 2.8% of the library has one in this group of screens. Unless noted, the call rests on the fitted dose curve; in most records, active means well fitted curve in the direction sought with a large enough effect; inconclusive means small, poorly fitted or top-dose-only effect, or another doubt; inactive means no such curve, though single readings can be large; an effect the other way counts as inactive or inconclusive.

SMILES	KDM5B inh	SNCA expr inh	SNCA viab count	IP6K1 inhibitor	IP6K1 inh cnf
Cc1cc(-c2ccc(C)c(S(=O)(=O)N3CCC(C)CC3)c2)on1	?	-9%	-5%	-26*	-17%
CCCCNc1oc(-c2ccc(COc3ccc(OC)cc3)o2)nc1C#N	?	12%	11%	-31*	-1%
Cn1ncc2c(C(=O)NCc3ccc(F)cc3)cc(-c3ccccc3C(F)(F)F)nc21	·	·	·	3	·
CCc1nc2nc(C)c(NS(=O)(=O)c3ccc(F)c(C)c3)c(=O)n2[nH]1	i	27%	7%	-28*	9%
COc1cccc(Cn2cc(S(=O)(=O)c3ccc(C)cc3)c(=O)c3cc4c(cc32)OCO4)c1	?	69%	-8%	-30*	11%
Cc1noc(C)c1[S+](=O)([O-])N1CCCC1C(=O)N1CCC(c2nc3ccncc3[nH]2)CC1 (centres undefined)	·	34%	2%	-31*	-14%
Nc1ncc(C(=O)N2CCCC3(CCOC3)C2)c(-c2ccccc2)n1 (centres undefined)	?	-1%	2%	-7	·
Cc1nn(-c2ccccc2)c2c1C(C1CC1)N(C1CN(C(=O)Cc3ccccn3)C1)C2=O (centres undefined)	·	·	·	16	·
Cn1c2c(c3ccccc31)CN(C(=O)Nc1cccc(Br)c1)CC2	?	-23%	4%	-1	·
Cc1noc(-c2ccc(OC(F)(F)F)cc2)c1C(=O)NCCC(c1ccccc1)c1ccccc1	?	27%	18%	0	·
COCCNc1nc(NCc2cccc(Cl)c2)c2cnn(C)c2n1	?	-24%	-19%	-39*	-7%
CCNS(=O)(=O)c1ccc(NC(=O)c2cccc(NC(=O)C(CC)CC)c2)cc1	i	·	·	·	·
COc1cccc(CNC(=O)c2ccc3nnc(Cc4ccco4)n3c2)c1	·	20%[87.6 µM]	12%[87.6 µM]	-33*	?
COc1ccc(-c2ccc(C(=O)N(C)C)c(Cl)c2)nn1	·	·	·	-46*	?
COc1ccc(CN2CCN(S(=O)(=O)c3ccccc3)CC2)c(OC)c1	?	-3%	-6%	-49*	-3%
Nc1nc(Nc2ccccc2)sc1C(=O)c1ccc(Cl)cc1	i	·	·	·	·
Cc1ccccc1CNC(=O)c1sc2ncnc(N(C)C3CCCCC3)c2c1C	?	3%	-5%	-28*	-17%
O=[S+]1([O-])NC2(CCCN(Cc3ccc(C(F)(F)F)cc3)C2)COc2ccccc21 (centres undefined)	?	-2%	-3%	-5	·
COc1cc(C2CC(=O)Nc3nc(C)[nH]c(=O)c32)cc(OC)c1OC (centres undefined)	i	·	·	·	·
CCOC(=O)c1ccccc1NC(=O)c1c(-c2ccccc2)noc1C	?	?	5%	-31*	-14%
Cc1noc(C)c1CNC(=O)CC(C)(C)C	i	3%	-10%	8	·
O=C(/C=C/c1cccs1)OC1CCCCC1=O (centres undefined)	i	·	·	·	·
O=S(=O)(Cc1ccccc1F)N1CCC(Cc2nc(-c3ccncc3)n[nH]2)C1 (centres undefined)	·	-8%	-9%	23	·
COc1cccc(NC(=O)C2CCN(S(=O)(=O)c3cc(-c4noc(C)n4)ccc3C)CC2)c1	i	-13%	-12%	-36*	-7%
Cn1ncc2c(C(=O)NCc3cccc(F)c3)cc(-c3ccc(C(F)(F)F)cc3)nc21	·	·	·	-8	·
SMILES	KDM5B inh	SNCA expr inh	SNCA viab count	IP6K1 inhibitor	IP6K1 inh cnf
Cn1c(=O)c(=O)n(C)c2cc(N3CCOCC3)c(NS(=O)(=O)c3ccc(Cl)cc3)cc21	?	-21%	1%	-32*	-4%
Cn1cc(-c2cc(=O)c3ccnc(NC4CCOCC4)c3o2)cn1	i	-8%[87.6 µM]	12%[87.6 µM]	-17	·
Oc1cccc(-c2c3nc(c(-c4cccc(O)c4)c4ccc([nH]4)c(-c4cccc(O)c4)c4nc(c(-c5cccc(O)c5)c5ccc2[nH]5)CC4)C=C3)c1	·	74%[25.6 µM]	-28%[23.9 µM]	-53*	?
CCOc1ccc2oc(=O)cc(-c3cc4ccccc4o3)c2c1	i	·	·	·	·
CCCCN(C)C(=O)c1c(C)sc2ccn(CCC)c(=O)c12	?	21%	-3%	-7	-24%
CC(C)NC(=O)N1CC[C@H](N=C2Nc3cc(F)ccc3N(CC(F)F)c3ccc(Cl)cc32)C1	·	·	6%[12.5 µM]	-5	-6%[13.7 µM]
CCn1ccnc1CN(C)C(=O)c1cc(-c2cnc(C)nc2)nc2cc(F)ccc12	i	13%	-1%	-2	·
O=C(NCCCn1cccn1)c1ccccc1OC1CCN(Cc2ccccn2)CC1	i	31%	-1%	6	·
COc1ccc(N2CC(c3noc(-c4cc(OC)cc(OC)c4)n3)CC2=O)cc1 (centres undefined)	?	-2%	0%	16	·
COc1ccc(-n2cc(-c3ccccc3)c3c(NC4CCCCC4)ncnc32)cc1	?	32%	23%	-25*	?
COC(=O)NC1CCN(C(=O)c2ccc(-c3cccs3)cc2)CC1	·	16%[87.6 µM]	-5%[12.5 µM]	17	·
CC1CN(C(=O)CCC(=O)NCc2ccc(F)cc2)c2cc(Cl)ccc2O1 (centres undefined)	i	25%	-4%	-25*	-7%
COc1cc(-c2nnc(COc3nncc4ccccc34)o2)cc(OC)c1OC	i	·	·	·	·
CC(C)CNC(=O)c1ccnc(-c2nnc3ccc(Nc4ccccc4)nn23)c1	?	-2%[87.6 µM]	-11%[87.6 µM]	-28*	?
COc1cc([C@H]2Oc3cc([C@H]4Oc5cc(O)cc(O)c5C(=O)[C@@H]4O)ccc3O[C@@H]2CO)ccc1O	·	21%[25.6 µM]	-27%[23.9 µM]	-79*	7.3µM*
O=[N+]([O-])c1cccc(-c2noc([C@@H]3Cc4nc[nH]c4CN3Cc3ccc(F)cc3)n2)c1	?	-18%[87.6 µM]	-27%[87.6 µM]	20	·
O=C1Nc2ccc(-c3cccc(C(F)(F)F)c3)cc2C(=O)N2CCN(C(=O)c3cccc(F)c3)C[C@H]12	i	27%	1%	2	·
Cc1ccc(CNc2nc(-c3ccccc3C(F)(F)F)nc3ccccc23)s1	·	·	·	·	-7%
COCCNc1ccc(-c2noc([C@@H]3CCCN3C3CCOCC3)n2)cn1	?	2%[87.6 µM]	-7%[87.6 µM]	13	·
Cn1sc(=O)n(Cc2ccccc2)c1=O	·	·	?	-83*	18µM*
COc1ccc(-c2ccc(C(=O)N(C)c3ccccc3)cc2)nn1	·	·	·	-17	?
CCOC(=O)c1cccc(NC(=O)N2CC[C@@H](CC(=O)NCCN(C)C)[C@@H](CC)C2)c1	i	-17%[87.6 µM]	5%[87.6 µM]	4	·
CCOc1nccnc1NC1CCN(C(=O)c2cccs2)CC1	?	23%	2%	-5	·
CCN(CC)S(=O)(=O)c1ccc2c(c1)N(CC(=O)N1CCN(c3cccc(C(F)(F)F)c3)CC1)C(=O)CO2	i	-12%	-19%	-25*	-2%
COc1ccccc1-c1nccc2c(=O)cc(N3CCOCC3)oc12	?	23%[87.6 µM]	-18%[87.6 µM]	-11	·

Source: PubChem BioAssay (National Center for Advancing Translational Sciences (NCATS))
